Bioassay records as filed in PubChem.
Hits are enriched below; roughly 9.4% of the tested compounds scored in any of these assays.
FLuc modulator: inhibits or activates purified firefly luciferase, miR-21 counter-screen; P08659; Potency, µM (highest dose often 57.5 µM), hits mostly inhibitors; purified FLuc, Km substrates, luminescence inhibition; hit rate 6.9% among 360,000; AID 588342; also: nearly all actives have a fitted effect of over 55% in size
Target sequence (P08659 whole entry, looked up): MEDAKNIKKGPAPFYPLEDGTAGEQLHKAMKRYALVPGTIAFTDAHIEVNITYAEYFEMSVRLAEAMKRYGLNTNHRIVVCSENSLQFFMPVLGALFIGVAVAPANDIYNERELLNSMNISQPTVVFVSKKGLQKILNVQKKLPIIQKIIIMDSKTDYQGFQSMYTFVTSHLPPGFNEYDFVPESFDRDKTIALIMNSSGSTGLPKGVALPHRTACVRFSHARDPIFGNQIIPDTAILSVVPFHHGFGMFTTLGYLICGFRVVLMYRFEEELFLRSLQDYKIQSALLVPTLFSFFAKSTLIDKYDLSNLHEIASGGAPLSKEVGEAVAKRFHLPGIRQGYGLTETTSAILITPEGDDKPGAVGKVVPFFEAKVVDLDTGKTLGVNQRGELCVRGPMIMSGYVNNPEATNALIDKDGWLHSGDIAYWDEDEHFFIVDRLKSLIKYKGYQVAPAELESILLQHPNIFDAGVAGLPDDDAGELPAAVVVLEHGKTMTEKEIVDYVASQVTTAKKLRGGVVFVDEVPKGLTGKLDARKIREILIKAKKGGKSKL
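Biochemical qHTS of compounds, final roughly 60 µM downward over six points, against 10 nM purified firefly luciferase using Km concentrations of substrates (10 uM D-luciferin, 10 uM ATP) in Tris acetate pH 7.5 buffer; luminescence output.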
NPC1 prom act: activators of NPC1 promoter; Huh7 NPC1 promoter luciferase reporter, 24 h; Potency, µM (top dose mostly 9.22 µM), most hits filed as activators; hit rate 2.4% among 320,000; also: nearly all actives have a fitted effect of over 60% in size
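Huh7 cells stably carrying NPC1 promoter–luciferase, plated in Opti-MEM with 10% FBS for 2 h, were exposed to compound in DMSO for 24 h at 37 °C; luciferase reagent was added for 10 min and luminescence read.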
Rab9 prom act: activates the Rab9 promoter; Potency, µM (series often up to 9.22 µM), usual class: activators; Huh7 Rab9 promoter-luciferase reporter, luminescence, 24 h; hit rate 2.8% among 320,000; AID 485297; also: nearly all actives have a fitted effect of over 60% in size
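Luminescence from Amplite-detected luciferase (10 minutes, ambient) reports Rab9 promoter activation. Before that, stable Rab9-luciferase Huh7 cells (1500/well, reduced-serum OP-MEM I plus 10% FBS) were exposed to compound for 24 hours at 37C.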
ELG1 DNA repair: inhibitors of ELG1-dependent DNA repair in HEK293T cells | HEK293T ELG1-luciferase reporter, luminescence, 16 h; DNA damage induced by 5-fluorouridine | Potency, µM (highest dose often 46.1 µM), hits mostly inhibitors | hit rate 2.3% among 330,000; also: nearly all actives have a fitted effect of over 55% in size
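In this reporter screen, reduction of luminescence relative to DMSO vehicle indicated activity. Compounds and 5-fluorouridine were added together to 2,000 cells per well, incubated for 16 hr at 37 °C, then developed with ONE-Glo.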
ELG1 genotoxic: induces genotoxicity in HEK293T cells with luciferase-tagged ELG1; Potency, µM (titrated, usually from 46 µM), actives largely listed as activators; HEK293T ELG1-luciferase reporter, luminescence, 16 h; hit rate 1.3% among 330,000; also: nearly all actives have a fitted effect of over 60% in size
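Quantitative HTS format in 1536-well plates. HEK293T ELG1-luciferase reporter cells receive test compound and are incubated 16 hr at 37 °C, 5% CO2; ONE-Glo added, 30 min room temperature, then luminescence read.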
SMN2 splice enh: enhancers of SMN2 splice variant expression. HEK293 SMN2-luciferase splicing reporter, luminescence, 30-36 h. Potency, µM (doses to about 46.1 µM), actives largely listed as activators. hit rate 2.8% among 210,000. AID 1458; also: nearly all actives have a fitted effect of over 55% in size
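qHTS luciferase splicing reporter: luminescence rises when SMN2 exon 7 is included in transfected HEK293 cells. Compound exposure lasted 30-36 h at 37C, with 4.5 mM final sodium butyrate as control, followed by a ONE-Glo read.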
Each line names hits and unclear results; the compound was inactive in the other large screens. Calls follow the shape of the dose curve; as a rule, active = well fitted curve in the direction sought with a large enough effect; inconclusive = small, poorly fitted or top-dose-only effect, or another doubt; inactive = no such curve, though single readings can be large; an effect the other way counts as inactive or inconclusive.

O=C1CCCN1CCCN=c1c([N+](=O)[O-])nn(-c2ccc(Cl)cc2)n1O	none
Cc1ccc(OCC(=O)OCc2cc(=O)n3ccsc3n2)cc1C	none (no result: NPC1 prom act, Rab9 prom act, ELG1 DNA repair, ELG1 genotoxic, SMN2 splice enh)
COc1cc(CNc2ncn[nH]2)ccc1OCc1cccc(C)c1	FLuc modulator 19µM, NPC1 prom act inconclusive, Rab9 prom act inconclusive, ELG1 DNA repair inconclusive, ELG1 genotoxic inconclusive (no result: SMN2 splice enh)
Cc1ccccc1NC(=O)C1CCC(CNS(=O)(=O)c2ccc3c(c2)C(C)(C)C(=O)N3C)CC1 (stereo not drawn)	none (no result: NPC1 prom act, Rab9 prom act, ELG1 DNA repair, ELG1 genotoxic, SMN2 splice enh)
Cc1ccc(C2=C(Cl)C(=O)C(c3ccc(C)cc3)=C(Cl)C2=O)cc1	none (no result: FLuc modulator, NPC1 prom act, Rab9 prom act, ELG1 DNA repair, ELG1 genotoxic)
CCN1C/C(=C/c2sccc2C)c2nc3ccccc3c(C(=O)O)c2C1	FLuc modulator inconclusive (no result: SMN2 splice enh)
O=C1OC(c2ccc(F)cc2)=C/C1=C\c1ccc(O)cc1	FLuc modulator 10.7µM (no result: SMN2 splice enh)
Cc1ccc2sc(-c3ccc(NC(=O)/C=C\C(=O)O)cc3)nc2c1	FLuc modulator 0.95µM, NPC1 prom act inconclusive, Rab9 prom act 2.8µM, ELG1 DNA repair inconclusive, ELG1 genotoxic inconclusive, SMN2 splice enh 7.1µM
Cn1cccc/c1=N\c1cccc[n+]1C	ELG1 DNA repair 18µM (no result: SMN2 splice enh)
CC(C)(C)NC[C@H](O)COc1cccc2c1C[C@@H](O)[C@@H](O)C2	none (no result: FLuc modulator, NPC1 prom act, Rab9 prom act, ELG1 DNA repair, ELG1 genotoxic)
C/C(Cl)=C/Cn1c(NCCN(C)C)nc2c1c(=O)n(C)c(=O)n2C	none
Cc1ccoc1C(=O)Nc1ccc2ccccc2c1	FLuc modulator 0.379µM, NPC1 prom act 1µM, Rab9 prom act 0.447µM, ELG1 DNA repair inconclusive, ELG1 genotoxic inconclusive (no result: SMN2 splice enh)
COc1cc(C=C2C(=O)c3ccccc3C2=O)ccc1O	FLuc modulator 3.01µM (no result: SMN2 splice enh)
Cn1nccc1C(=O)Nc1sc2c(c1C(N)=O)CCCC2	FLuc modulator 9.5µM, Rab9 prom act inconclusive, ELG1 genotoxic inconclusive
COc1ccc(C(=O)O)cc1S(=O)(=O)Nc1cccc(C(F)(F)F)c1	none
COc1ccc(-c2nc(Cn3c(=O)cc(-c4ccccc4)c4c(C)nn(C)c43)c(C)o2)cc1OC	none (no result: NPC1 prom act, Rab9 prom act, ELG1 DNA repair, ELG1 genotoxic, SMN2 splice enh)
COc1ccc(-c2nc(C#N)c(NC(C)C)o2)cc1	FLuc modulator 13µM, NPC1 prom act inconclusive, Rab9 prom act inconclusive, ELG1 DNA repair inconclusive
CN=c1scc(-c2ccc(F)cc2)n1/N=C/c1ccc(O)c(O)c1	FLuc modulator 0.67µM, ELG1 DNA repair inconclusive, SMN2 splice enh inconclusive
Cc1nn(-c2ccc(N3CCCC3)nn2)c(C)c1CCC(=O)NCc1ccc(F)cc1	none (no result: NPC1 prom act, Rab9 prom act, ELG1 DNA repair, ELG1 genotoxic, SMN2 splice enh)
COc1ccc(OC)c(NC(=O)CN(c2ccc(C(C)C)cc2)S(=O)(=O)c2c(C)noc2C)c1	ELG1 DNA repair 8.2µM
CNc1oc(-c2ccc(Cl)cc2)nc1C#N	FLuc modulator 11µM, NPC1 prom act inconclusive, Rab9 prom act inconclusive, ELG1 DNA repair inconclusive, ELG1 genotoxic inconclusive
COc1ccc2[nH]c(=O)c(CN(C(=O)c3cccc(Cl)c3)c3cccc(C)c3)cc2c1	none (no result: NPC1 prom act, Rab9 prom act, ELG1 DNA repair, ELG1 genotoxic)
COc1ccc(CNC(=O)CCc2nc(-c3ccc(C)cc3)no2)c(OC)c1	none (no result: NPC1 prom act, Rab9 prom act, ELG1 DNA repair, ELG1 genotoxic)
COc1ccc(-c2nsc(NC(=O)c3ccccc3Br)n2)cc1	FLuc modulator 16.9µM (no result: NPC1 prom act, Rab9 prom act, ELG1 DNA repair, ELG1 genotoxic)
Cc1cc(C(=O)COC(=O)c2ccc(O)cc2)c(C)n1Cc1ccco1	FLuc modulator 3.4µM, NPC1 prom act 3.5µM, Rab9 prom act 2.5µM, ELG1 DNA repair inconclusive, ELG1 genotoxic inconclusive, SMN2 splice enh 22µM
CCn1c(C(=O)NCc2ccccc2OC)cc2sccc21	none (no result: NPC1 prom act, Rab9 prom act, ELG1 DNA repair, ELG1 genotoxic)
Fc1ccccc1Cn1nnc(-c2ccc3c(c2)OCO3)n1	FLuc modulator 2.13µM, NPC1 prom act 2µM, Rab9 prom act 1.12µM, ELG1 DNA repair inconclusive, ELG1 genotoxic inconclusive, SMN2 splice enh 12.6µM
CCN1CCN(CCc2nc3cc(NC(=O)COc4ccc(Cl)cc4)ccc3n2C)CC1	none (no result: SMN2 splice enh)
COc1ccc(Br)cc1CNC(=O)C1CCCCN1S(=O)(=O)c1ccc(F)cc1 (stereo not drawn)	none (no result: NPC1 prom act, Rab9 prom act, ELG1 DNA repair, ELG1 genotoxic, SMN2 splice enh)
COc1ccccc1N(C)S(=O)(=O)c1ccc(C(=O)N2CCCc3ccccc32)cc1	ELG1 DNA repair 15µM (no result: SMN2 splice enh)
